RPL19A-GFP yeast: alters RPL19A-GFP fluorescence in TOR pathway yeast screen; 330,000 tested, 0.3% active; S. cerevisiae RPL19A-GFP strain, flow cytometry, 3 h; active compounds read low; percent response vs DMSO, % at 10 µM;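 active means percent response vs DMSO below 50%; inconclusive means fewer than 70 events counted for the yeast strain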;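 further: median channel GFP fluorescence of the barcoded RPL19A-GFP strain; ratio of sample median GFP to plate DMSO average so 100% = DMSO; lower means less RPL19A-GFP as with rapamycin TOR inhibition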
AGP1 TOR yeast: yeast TOR pathway AGP1-GFP modulation. AID 2066. S. cerevisiae AGP1-GFP multiplex flow cytometry, 3 h; GFP as percent of DMSO wells. 320,000 tested, 0.02% active. GFP response vs DMSO, % at 10 µM;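 active means GFP response relative to DMSO above a set limit, near screen average plus 3 SD, cut at about 150% in these data; inconclusive means fewer than 70 cells counted for the yeast strain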;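 further: median GFP channel fluorescence of the gated AGP1 strain per well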
LAP4 TOR yeast: yeast TOR pathway LAP4-GFP modulation; S. cerevisiae LAP4-GFP multiplex, flow cytometry GFP, 3 h; median GFP as percent of DMSO wells; GFP response vs DMSO, % at 10 µM; 320,000 tested, 0.34% active; AID 2023;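 active means GFP response vs DMSO above a set limit, about the screen mean plus 3 SD, cut at about 150% in these data; inconclusive means under 70 cell events counted for the yeast strain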
MEP2-GFP yeast: yeast TOR pathway MEP2-GFP modulation; S. cerevisiae MEP2-GFP strain, flow cytometry GFP, 3 h; 100% = DMSO control level; GFP response vs DMSO, % at 10 µM; 330,000 tested, 0.51% active; AID 2016;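 active means GFP response versus DMSO above a set limit, roughly screen mean plus 3 SD, cut at about 180% in these data; inconclusive means fewer than 70 cells counted for a yeast strain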;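 further: median GFP fluorescence of the barcode-gated MEP2-GFP cells per well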
JMJD2C inh: blocks human GASC-1 demethylase activity; GST-JMJD2C(1-420) H3K9me3 demethylation, DELFIA europium; 330,000 tested, 0.069% active; inhibition, % at 2.35 µM;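 active means more than half of a compound's replicate wells show inhibition beyond 50%, single wells judged on their own value; inconclusive means some, but no more than half, of replicates pass 50% inhibition; inactive means no replicate passes 50% inhibition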;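 further: signal counts dimethyl H3K9 product captured on neutravidin plate; 0% = median of DMSO wells and 100% = 0.3 times that DMSO median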
Target sequence (Q9H3R0 1-420 limits assumed): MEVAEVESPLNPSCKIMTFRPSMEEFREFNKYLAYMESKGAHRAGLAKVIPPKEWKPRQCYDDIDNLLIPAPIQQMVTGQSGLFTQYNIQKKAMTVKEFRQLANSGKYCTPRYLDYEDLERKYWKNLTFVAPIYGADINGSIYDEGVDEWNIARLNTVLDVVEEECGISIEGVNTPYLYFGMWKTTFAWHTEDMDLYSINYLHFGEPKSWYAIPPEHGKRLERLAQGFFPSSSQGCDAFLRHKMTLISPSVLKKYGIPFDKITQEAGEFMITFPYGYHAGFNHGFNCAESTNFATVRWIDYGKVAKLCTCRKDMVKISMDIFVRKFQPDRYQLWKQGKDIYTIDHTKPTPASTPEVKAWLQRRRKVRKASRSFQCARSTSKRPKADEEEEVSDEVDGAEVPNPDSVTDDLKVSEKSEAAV
CIT2 TOR yeast: modulators of TOR pathway CIT2-GFP in S. cerevisiae | GFP response vs DMSO, % at 10 µM | S. cerevisiae CIT2-GFP strain, flow cytometry, 3 h; 100 means same as DMSO wells | 320,000 tested, 0.065% active | AID 2029;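 active means GFP response relative to DMSO above a set limit, near the screen mean plus 3 SD, cut at about 150% in these data; inconclusive means Fewer than 70 cells measured for a yeast strain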;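 further: ratio of well median GFP fluorescence to mean of DMSO wells on the plate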
* hit, by the source's call; ? = inconclusive; . = no result given; [ ] = remark or other dose. Hits are enriched below; roughly 0.97% of the tested compounds scored in any of these assays.

SMILES | RPL19A-GFP yeast | AGP1 TOR yeast | LAP4 TOR yeast | MEP2-GFP yeast | JMJD2C inh | CIT2 TOR yeast
CCOc1ccc(CNS(=O)(=O)c2ccc3c(c2)CC(=O)N3C)cc1 | 17*[may fluoresce violet] | ? | 72 | 170 | -5 | ?
COc1cc(/C=C2\C(=O)ON=C2c2ccccc2)cc(Cl)c1O | 112 | 109 | 117 | 111 | 3 | 108
CCN(CC)C(=O)c1ccc(-c2cccs2)s1 | 85 | 72 | 184* | 73 | -7 | 52
COc1ccc(C2CC(=O)C(C(c3ccc(O)cc3)C3C(=O)CC(c4ccc(OC)cc4)CC3=O)C(=O)C2)cc1 (centres undefined) | 60 | 20 | 89 | 239* | 14 | 89
CC(=O)c1ccc(NC(=O)C2CCN(S(=O)(=O)c3cccc4nonc34)CC2)cc1 | ? | ? | ? | ? | -2 | ?
O=C(Nc1nccs1)C(Br)C(Br)c1ccccc1 (centres undefined) | 97 | 97 | 122 | 105 | 7 | 108
CS/C(N)=N/N=C/c1ccc2c(c1)OCO2 | 77 | 147 | 155* | 337* | 5 | 132
CC(=O)Nc1ccc(S(=O)(=O)NCC(=O)Nc2ccc3c(c2)OCO3)cc1 | 95 | 99 | 94 | 98 | 1 | 100
O=C(Nc1nc(-c2ccc(Cl)s2)cs1)c1cccs1 | 95 | 94 | 153* | 97 | 4 | 86
S=c1[nH]c2ccccc2o1 | 105 | 100 | 90 | 108 | 3 | 108
CC(C)Cc1nnc(NC(=O)CCC(=O)NC2CC2)s1 | 106 | 104 | 106 | 106 | 5 | 106
Cc1ccc(C(=O)NCCn2c(N)c(C#N)c3nc4ccccc4nc32)cc1 | 62 | 31 | 83 | 184*[may fluoresce violet] | -5 | ?
COc1cccc(-c2nn3c(-c4ccco4)nnc3s2)c1 | 17*[may fluoresce violet] | ? | ? | ? | -16 | ?
CC(=O)Nc1ccc(S(=O)(=O)Nc2cc3c(cc2C(C)=O)OCO3)cc1 | 51 | ? | 83 | 466*[may fluoresce violet] | 14 | ?
CC(C)(CC(=O)O)CC(=O)NNc1ncccc1C#N | 97 | 104 | 107 | 101 | 9 | 97
O=C1CC(Cc2ccccc2)C(=O)N1CCc1ccc2c(c1)OCO2 (centres undefined) | 97 | 90 | 106 | 95 | 22 | 94
Cc1ccc(O)c(C(=O)c2coc(=N)c(C(=O)NC(C)C)c2)c1 | 22*[may fluoresce violet] | ? | 118 | 274*[may fluoresce violet] | -8 | ?
Cn1c(N2CCCC2)nc2c1c(=O)n(Cc1ccc(Cl)cc1)c(=O)n2C | 99 | 100 | 162* | 99 | 0 | 72
COc1ccc(OC)c(NC(=O)CSc2nnc(-c3ccco3)n2-c2ccc(C(=O)O)cc2)c1 | 37*[may fluoresce violet] | ? | 95 | 279*[may fluoresce violet] | -1 | ?
O=c1nc2ccccc2c2n1CC(CN1CCN(c3ccc(F)cc3)CC1)N2 (centres undefined) | 31*[may fluoresce violet] | ? | 81 | 94 | -5 | ?
CCOC(=O)c1cnn(-c2nc(SC)nc3sc4c(c23)CCCC4)c1N | 72 | . | 100 | 187*[may fluoresce violet] | 0 | ?
CSc1sc(C(=O)NCC2CC2)cc1S(=O)(=O)C(C)C | 91 | 94 | 98 | 92 | 1 | 83
CCOC(=O)Cc1csc(NC(=O)CN2CCCCC2)n1 | 110 | 108 | 89 | 111 | 1 | 107
Cc1[nH]n(-c2ccccc2)c(=O)c1/C=N/Nc1nncc(-c2ccccc2)n1 | 89 | 88 | 271* | 113 | -11 | 89
COc1cc(/C=N/NC(=O)c2ccoc2C)ccc1O | 102 | 35 | 77 | 116 | -4 | 103
Cc1cc(C)n(C(=O)/C(C#N)=N/Nc2cc(Cl)cc(Cl)c2)n1 | 110 | 84 | 101 | 113 | -4 | 103
O=C1OC[C@H](Cc2ccc3c(c2)OCO3)/C1=C\c1ccc2c(c1)OCO2 | 14*[may fluoresce violet] | ? | 104 | 339*[may fluoresce violet] | ? | ?
Cc1ccc(OCc2cc(C(=O)N(C)Cc3cnc4ccccn34)no2)cc1C | 97 | 97 | 84 | 106 | -2 | 95
CC1CCN(CCCNC(=O)C2CCN(S(=O)(=O)N3CCC4(CC3)OCCO4)CC2)CC1 | 45*[may fluoresce violet] | 18 | 84 | 131 | 8 | ?
